Measured values taken from PubChem BioAssay (NCATS).
“And” between values parts separate entries of the source, which are not always exact repeats. Equal values may be shown once. Records with an inconclusive call do not appear. The source holds several records for some structures; these can differ, active in one and inactive in another. The source made the active and inactive calls. Unless noted, no rule for the calls is given here. Non-standard residues stand in square brackets, D forms with d. Residues, ends and D or L forms follow the SMILES beside them. *: point of attachment. Sta = CC(C)C[C@H](N)[C@@H](O)CC(=O)O; Isovaleryl = CC(C)CC(=O)*

How the values were obtained:
[1] = qHTS profiling of the MIPE4 collection as inhibitors of Plasmodium falciparum (DD2) proliferation (AID 743345); conditions: P. falciparum Dd2 in erythrocytes, SYBR Green DNA, 72 h; at 28.5 µM (top of the series) unless noted
In short: (§1)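 Parasite DNA was quantified by SYBR Green I fluorescence (ex 485, em 535 nm) after overnight lysis in saponin/Triton buffer at room temperature. Cultures at 0.3% parasitemia and 2.5% hematocrit were first exposed to compound for 72 h at 37 C; signals were normalised to artemisinin (0.29 uM) and vehicle wells.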

[2] = qHTS profiling of the MIPE4 collection as inhibitors of Plasmodium falciparum (DD2) proliferation (Rep 2) (AID 743346); conditions: P. falciparum Dd2 in erythrocytes, SYBR Green DNA, 72 h; at 28.5 µM (top of the series) unless noted
In short: as §1

[3] = qHTS profiling of the MIPE4 collection as inhibitors of Plasmodium falciparum (HB3) proliferation (AID 743347);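 also: plate controls were DMSO vehicle wells for no effect and artemisinin wells for full effect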; conditions: P. falciparum HB3 in erythrocytes, SYBR Green DNA, 72 h; at 28.5 µM (top of the series) unless noted
In short: as §1

[4] = High-throughput drug toxicity screening in the BPDCN cell line Gen2.2 (AID 1224824); conditions: Gen2.2 BPDCN cells; at 45.8 µM (top of the series) unless noted;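 also: cells exposed to compounds for 48 h before reading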
In short: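 Gen2.2 cells, 500 per well in phenol red-free RPMI with 10% FBS, exposed to compounds 48 h at 37 C, 5% CO2; viability by CellTiter-Glo luminescence. Percent activity scaled to DMSO (100%) and 9.2 uM bortezomib final (0%).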

[5] = High-throughput drug toxicity screening in the BPDCN cell line Cal-1 (AID 1224825); conditions: Cal-1 BPDCN cell viability, qHTS; at 45.8 µM (top of the series) unless noted
In short: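 Percent activity derived from CellTiter-Glo luminescence, scaling DMSO to 100% and 9.2 uM final bortezomib to 0%. BPDCN Cal-1 cells (500/well, RPMI plus 10% FBS) incubated with compounds 48 hours at 37C before reading.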

[6] = qHTS assay for measurement of the activity of small molecule inhibitors on Zika virus induced Caspase-3 activity in human iPSC derived neural progenitor cells (hNPCs) (AID 1224857; active = well fitted inhibition curve with a large enough effect; also: nearly all actives have a fitted effect of over 65% in size; also: potency is read from the fitted curve at half-maximal effect)
In short: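 Cells were plated at 350 per well and grown 16 to 20 hours. Compound pretreatment lasted one hour, after which ZIKV (2 FFU/cell) was added for 6 hours. Percent inhibition was normalized between uninfected and infected controls.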

[7] = qHTS assay for measurement of the activity of small molecule inhibitors on Zika virus induced Caspase-3 activity in human astrocytoma cells (AID 1224859; active = well fitted inhibition curve with a large enough effect; also: potency is read from the fitted curve at half-maximal effect)
In short: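 Percent inhibition of virus-induced caspase-3/7 signal is calculated against uninfected and ZIKV-infected control cells. Cells are SNB-19, infected at 2 FFU/cell for 6 h after 1 h compound exposure.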

[8] = qHTS Screen of the MIPE 4.0 Collection Against Ewings Sarcoma (EW8) (AID 1259255; active = well fitted inhibition curve with a large enough effect; also: nearly all actives have a fitted effect of over 35% in size; also: potency is read from the fitted curve at half-maximal effect;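 as to viability: 100% = DMSO-treated cells and 0% = medium-only wells without cells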)
In short: (§2)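 CellTiter-Glo luminescence after 48 h compound exposure (titration) gave viability; percent activity used DMSO-treated cells as no inhibition and medium-only wells as full inhibition. Cells grown in RPMI/5% FBS, dosed 4 h post-seeding.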

[9] = qHTS Screen of the MIPE 4.0 Collection Against Ewings Sarcoma (RDES) (AID 1259252; active = well fitted inhibition curve with a large enough effect; also: nearly all actives have a fitted effect of over 35% in size; also: potency is read from the fitted curve at half-maximal effect)
In short: as §2

[10] = qHTS Screen of the MIPE 4.0 Collection Against Ewings Sarcoma (TC71) (AID 1259253; active = well fitted inhibition curve with a large enough effect; also: nearly all actives have a fitted effect of over 40% in size; also: potency is read from the fitted curve at half-maximal effect)
In short: as §2

Row | Compound | parasite growth remaining, % of DMSO control (lower = more inhibition) [1] | parasite growth, % of control (lower = inhibition) [2] | growth, % of control [3] | cell viability, % of control (lower = more cytotoxic) [4] | viability (% of control) [5] | Potency [6] | Potency [7] | Potency [8] | Potency [9] | Potency [10]
1 | Cc1cccc(C#Cc2ccccc2)n1 | 98.6% | 36.6% | 42% | 40.7% | 57.2% | inactive and 6.31 µM (active) | inactive and 3.98 µM (active) | 18.7 µM (active) |  | 
2 | Nc1cccc2c1CN(C1CCC(=O)NC1=O)C2=O (stereo unspecified) | 107% [at 57.5 µM] | 127% [at 57.5 µM] | 108% [at 57.5 µM] | 178% [at 92.2 µM] | 101% [at 92.2 µM] |  | inactive | inactive | inactive | 
3 | O=C(O)c1cccc(-c2noc(-c3ccccc3F)n2)c1 | 96.1% | 41.6% | 99.8% | 41.1% | 93.8% |  | inactive |  |  | 
4 | O=C(c1ccccc1)c1ccc2n1CCC2C(=O)O (stereo unspecified) | 107% | 121% | 104% | 14.8% | 15.1% |  | 16.6 µM (active) | 6.62 µM (active) | 3.32 µM (active) | 4.18 µM (active)
5 | N=C(N=C(N)N)N1CCOCC1 | 96.2% | 93.1% | 101% | 139% | 127% |  | inactive |  |  | 
6 | O=C(O)CCNC(=O)c1ccc(N=Nc2ccc(O)c(C(=O)O)c2)cc1 | 108% | 88.5% | 73.4% | 171% | 130% |  | inactive |  | 9.35 µM (active) | 9.35 µM (active)
7 | CCC1=C(C)CN(C(=O)NCCc2ccc(S(=O)(=O)NC(=O)NC3CCC(C)CC3)cc2)C1=O (stereo unspecified) | 91.8% | 85.1% | 99.4% | 114% | 118% |  | inactive | inactive |  | inactive
8 | Nc1ccn([C@@H]2O[C@H](CO)[C@@H](O)C2O)c(=O)n1 (stereo partly specified) | 137% | 71% | 107% | 225% | 92.2% |  | inactive | inactive | inactive | inactive
9 | COc1cc(Nc2c(C#N)cnc3cc(OCCCN4CCN(C)CC4)c(OC)cc23)c(Cl)cc1Cl | 10.9% | 14.7% | 3.88% | 5% | 3.18% |  | inactive |  | 3.32 µM (active) | 18.7 µM (active)
10 | CCOC(=O)C(C)Oc1cccc2c(=O)n(CC(=O)Nc3ccc4c(c3)OCCO4)ccc12 (stereo unspecified) | 92.5% | 81.6% | 96% | 102% | 88% |  | inactive | 2.64 µM (active) |  | inactive
11 | C[C@H](Cn1cnc2c(N)ncnc21)OCP(=O)(O)O | 112% | 107% | 612% | 168% | 130% |  | inactive | inactive | inactive | inactive
12 | O=C(NCC1CCCCN1)c1cc(OCC(F)(F)F)ccc1OCC(F)(F)F (stereo unspecified) |  |  |  | 42.6% | 12.9% |  | inactive | inactive |  | 
13 | CC(C)Oc1ccc2c(=O)c(-c3ccccc3)coc2c1 | 89.9% | 60% | 54.5% | 181% | 102% |  | 10 µM (active) and 11.8 µM (active) | inactive |  | 
14 | c1ccc2[nH]c(-c3cscn3)nc2c1 | 87.1% | 33.5% | 9.5% | 245% | 102% |  | 16.6 µM (active) | inactive | inactive | inactive
15 | CCN(CC)CCOc1ccc(Cc2ccccc2)cc1 | 74.1% | 36.4% | 84.7% | 158% | 100% |  | inactive |  | 18.7 µM (active) | 
16 | Oc1ccc2ccccc2c1SSc1c(O)ccc2ccccc12 | 53.4% | 30.4% | 9.78% | 2.05% | 0.636% |  | inactive |  |  | 
17 | Cc1cc2c(s1)Nc1ccccc1N=C2N1CCN(C)CC1 |  |  |  | 199% | 115% |  | inactive | inactive | inactive | inactive
18 | Cc1cccc(C)c1OCC(=O)N[C@@H](Cc1ccccc1)[C@@H](O)C[C@H](Cc1ccccc1)NC(=O)[C@H](C(C)C)N1CCCNC1=O | 8.67% | 16.3% | 3.91% | 28% | 91.4% |  | inactive |  |  | 
19 | COCCCN1CCC(NC(=O)c2cc(Cl)c(N)c3c2OCC3)CC1 | 51.1% | 38% | 15.7% | 418% | 76.6% |  | inactive |  |  | 
20 | CN1C(C(=O)Nc2ccccn2)=C(O)c2sccc2S1(=O)=O |  |  |  | 40.6% | 90.4% |  | inactive | inactive | 5.9 µM (active) | 

Row | Compound | parasite growth remaining, % of DMSO control (lower = more inhibition) [1] | parasite growth, % of control (lower = inhibition) [2] | growth, % of control [3] | cell viability, % of control (lower = more cytotoxic) [4] | viability (% of control) [5] | Potency [6] | Potency [7] | Potency [8] | Potency [9] | Potency [10]
21 | CC1(C)CCC(C)(C)c2cc(NC(=O)c3ccc(C(=O)O)cc3)ccc21 | 86.1% | 27% | 49.3% | 73.5% | 66% |  | inactive |  | 23.5 µM (active) | 18.7 µM (active)
22 | Nc1nc(Cl)nc2c1ncn2[C@H]1C[C@H](O)[C@@H](CO)O1 | 90.9% | 114% | 103% | 93.3% | 12% |  | inactive | 0.372 µM (active) | 0.235 µM (active) | 0.372 µM (active)
23 | CCCOc1ccc2nc(NC(=O)OC)[nH]c2c1 | 92% | 126% | 99.5% | 86.8% | 14.2% |  | inactive | 0.0066 µM (active) |  | 0.0093 µM (active)
24 | O=c1c(O)c(-c2cc(O)c(O)c(O)c2)oc2cc(O)cc(O)c12 | 85.3% | 111% | 106% | 54.4% | 111% |  | inactive |  | 16.6 µM (active) | inactive
25 | CCC(C)(Oc1ccc(C2(c3ccc(OC(C)(CC)C(=O)O)cc3)CCCCC2)cc1)C(=O)O (stereo unspecified) | 98.3% | 73.7% | 107% | 148% | 136% |  | inactive | inactive | inactive | inactive
26 | Cc1cc(=O)c2c(O)c3c(O)cc(=O)c4c3c3c(cc(O)c1c23)C(C)(C)C=4O | 23.7% | 13.7% | 5.99% | 130% | 94.6% |  | inactive |  |  | 
27 | Clc1ccc(C(Cn2ccnc2)OCc2ccc(Sc3ccccc3)cc2)c(Cl)c1 (stereo unspecified) | 6.46% | 18.3% | 9.13% | 183% | 100% |  | inactive |  |  | 
28 | O=C1c2ccccc2-c2n[nH]c3cccc1c23 | 93% | 87% | 85.2% | 84.7% | 3.95% |  | inactive |  |  | 
29 | C[C@@H](N)C1CCC(C(=O)Nc2ccncc2)CC1 (stereo partly specified) | 91.5% | 78.9% | 72.6% | 84.4% | 79.9% |  | inactive | inactive | 18.7 µM (active) | inactive
30 | COCCCOc1ccnc(CS(=O)c2nc3ccccc3[nH]2)c1C (stereo unspecified) |  |  |  | 139% | 104% |  | inactive | inactive | inactive | 
31 | CC(C)CC(=O)N[C@H](C(=O)N[C@H](C(=O)N[C@@H](CC(C)C)[C@@H](O)CC(=O)N[C@@H](C)C(=O)N[C@@H](CC(C)C)[C@@H](O)CC(=O)O)C(C)C)C(C)C (Isovaleryl-VV[Sta]A[Sta]-OH) | 99.1% | 58.8% | 64.1% | 72.5% | 39.4% |  | inactive | inactive | inactive | inactive
32 | CC(C)c1nc(CN(C)C(=O)N[C@H](C(=O)N[C@@H](Cc2ccccc2)C[C@H](O)[C@H](Cc2ccccc2)NC(=O)OCc2cncs2)C(C)C)cs1 | 66.3% | 41.9% | 15.5% | 28.1% | 94.9% |  | inactive | 16.6 µM (active) | inactive | 
33 | CC(C)[C@H](N)C(=O)OCCOCn1cnc2c(=O)[nH]c(N)nc21 |  |  |  | 57% | 28.8% |  | inactive | inactive |  | inactive
34 | C[C@]12CCC(=O)C=C1CC[C@@H]1[C@H]2[C@@H](O)C[C@@]2(C)[C@H]1CC[C@]2(O)C(=O)CO | 93.1% | 74.9% | 63% | 208% | 71.5% |  | inactive | inactive | 20.9 µM (active) | inactive
35 | COc1cc(OC)c(C(=O)CCCN2CCCC2)c(OC)c1 | 120% | 38.2% | 75.7% | 165% | 101% |  | inactive | inactive | inactive | inactive
36 | CC(C)(S)[C@@H](N)C(=O)O | 127% | 76.1% | 95.7% | 117% | 106% |  | inactive | inactive | inactive | inactive
37 | O=c1ccc2ccc(O)c(O)c2o1 | 34.2% | 19.7% | 162% | 42.5% | 20.8% |  | inactive |  |  | 14.8 µM (active)
38 | Cc1nc(-c2ccc(OCC(C)C)c(C#N)c2)sc1C(=O)O | 91.7% | 43.1% | 62% | 41.7% | 105% |  | 4.18 µM (active) | inactive | inactive | 
39 | CCCCC(CC)COC(=O)C(C#N)=C(c1ccccc1)c1ccccc1 (stereo unspecified) | 18.3% | 11.9% | 7.29% | 157% | 112% |  | inactive | inactive | inactive | inactive
40 | CC(C)c1ccc2oc3nc(N)c(C(=O)O)cc3c(=O)c2c1 | 91.1% | 71.7% | 74% | 98.6% | 97.4% |  | 1.32 µM (active) and inactive |  |  | 
